{"source": "ChEMBL document CHEMBL3988442", "about": "“University of Dundee, Small-Polar-MMV Screening Library” (2021)", "note": "Out of some 48,000 compounds screened, about 13,000 (27%) showed an effect of 50% or more. The list shows a part of the results.", "data": [{"system": "Wolbachia pipientis", "assay": "Anti-Wolbachia Cell-Based Screen", "type": "functional", "parameters": "scale not given: in the data most compounds retested in dose-response had high values", "conditions": "5 µM", "units": {"Percent Effect": "%"}, "values": [{"compound": "Cc1cnn(CCNCc2nccn2Cc2ccccc2)c1", "Percent Effect": 6.467}, {"compound": "COCc1noc(C2(c3ccc(F)cc3)CCOCC2)n1", "Percent Effect": -32.93}, {"compound": "CN1CCN(Cc2ccccc2Oc2ccc(C(N)=O)cn2)CC1", "Percent Effect": -9.578}, {"compound": "O=C(NS(=O)(=O)c1ccc2c(c1)OCCO2)c1ccc(Br)cc1F", "Percent Effect": -2.402}, {"compound": "CCn1cc(CN2CCCN(C(=O)CCn3cc(C)cn3)CC2)cn1", "Percent Effect": 86.19}, {"compound": "CCOC1COC2(CCN(S(=O)(=O)c3ccc(F)cc3)CC2)C1", "note": "(centres undefined)", "Percent Effect": -48.73}, {"compound": "CCC1CCCCN1C(=O)Cn1nc(-c2ccc(C)s2)cc(N)c1=O", "note": "(centres undefined)", "Percent Effect": 132.6}, {"compound": "CC(CCc1cccn1C)NC(=O)Nc1cccn(C)c1=O", "note": "(centres undefined)", "Percent Effect": -4.481}, {"compound": "CCCc1nccn1-c1ccc(C(C)O)cc1", "note": "(centres undefined)", "Percent Effect": -9.636}, {"compound": "Cc1cc(F)c(S(=O)(=O)NCC(C)(C)N)cc1F.Cl", "Percent Effect": 99.53}, {"compound": "CS(=O)(=O)NC[C@]12COC[C@H]1CN(C(=O)c1ncccn1)C2", "Percent Effect": 4.055}, {"compound": "Cn1cc(CNCCc2cccnc2)c(-c2cccnc2)n1", "Percent Effect": 4.12}, {"compound": "CCNc1cc2c(nn1)CCN(C(=O)C1Cc3ccccc3O1)C2", "note": "(centres undefined)", "Percent Effect": -6.016}, {"compound": "CC(C)CC(=O)N1CC[C@@H]2[C@H](CC1)N(Cc1cccnc1)CCS2(=O)=O.O=C(O)C(F)(F)F.O=C(O)C(F)(F)F", "Percent Effect": 108.2}, {"compound": "O=C(O)c1cc(-c2ccc3c(c2)OCO3)cc(S(=O)(=O)NC2CC2)c1", "Percent Effect": 1.562}, {"compound": "COCCOc1ncccc1C(=O)N1CCCC1Cn1cc(C)cn1", "note": "(centres undefined)", "Percent Effect": 71.82}, {"compound": "CN(c1ccc(CNc2c(Cl)cccc2C#N)cc1)S(C)(=O)=O", "Percent Effect": 0.1811}, {"compound": "COc1cc(OC)cc(N2CCC(NC(=O)c3ccc[nH]3)CC2)c1", "Percent Effect": -4.011}, {"compound": "CCc1cnc2c(c1Nc1ccc(OC)cc1)c(=O)n(C)c(=O)n2C", "Percent Effect": -2.304}, {"compound": "O=C(COc1ccccc1)N(Cc1ccncc1)C1CC1", "Percent Effect": -3.212}, {"compound": "Cn1nccc1CCC(=O)N1CCCC(Cc2cccnc2)C1", "note": "(centres undefined)", "Percent Effect": 92.49}, {"compound": "CC(C)n1cnnc1CN(C)Cc1cnc(-c2ccco2)nc1", "Percent Effect": -3.944}, {"compound": "O=C(C1CCCO1)N1CCC(c2nc(-c3ccccc3)n[nH]2)CC1", "note": "(centres undefined)", "Percent Effect": -16.11}, {"compound": "COc1ccc(-c2nc3c([nH]2)CCNC3)c(OC)c1OC", "Percent Effect": -10.21}, {"compound": "CC(C)(CNC(=O)C1CCCN(C(N)=O)C1)c1cccc(Cl)c1", "note": "(centres undefined)", "Percent Effect": -3.245}, {"compound": "CCN(Cc1csc(C)n1)c1cccc(CO)c1", "Percent Effect": 19.84}, {"compound": "Cc1n[nH]c(CN2CCN(Cc3ccccc3)[C@@H]3CS(=O)(=O)C[C@@H]32)n1", "Percent Effect": -3.3}, {"compound": "CCS(=O)(=O)c1ccc(N2CCC(N)CC2)cc1", "Percent Effect": -6.106}, {"compound": "O=S(=O)(Cc1ccc(F)cc1)NCc1ccco1", "Percent Effect": 9.126}, {"compound": "CC(NC(=O)NCCCn1ccnc1)c1ccc2c(c1)OCCCO2", "note": "(centres undefined)", "Percent Effect": -3.282}, {"compound": "COc1c(C)cnc(CSc2nnc(C)s2)c1C", "Percent Effect": 6.724}, {"compound": "Cc1cc(NC(=O)CN2CCN(c3nccs3)C(C)C2)n(C)n1", "note": "(centres undefined)", "Percent Effect": -9.576}, {"compound": "CN(C)c1cc(CNC(=O)c2ccc(O)nc2)ccn1", "Percent Effect": 121.2}, {"compound": "CC1CCN(C(=O)CSc2nc3c(cnn3CCO)c(=O)[nH]2)CC1", "Percent Effect": 123.1}, {"compound": "Cc1ccc2cccc(S(=O)(=O)N(C)C3CCCN(C)C3)c2n1", "note": "(centres undefined)", "Percent Effect": 110}, {"compound": "COc1cnc(N2CCC(Oc3ccccc3OC)(C(=O)O)CC2)nc1", "Percent Effect": -8.18}, {"compound": "O=C(c1ccc(C(F)(F)F)nc1)N1CCCC(n2cncn2)C1", "note": "(centres undefined)", "Percent Effect": -5.926}, {"compound": "Cc1ncc2c(n1)CN(Cc1noc(C3CC3)n1)CC2", "Percent Effect": 2.312}, {"compound": "COCC1CCN(S(=O)(=O)N2C[C@H](c3ccccc3)[C@@H](N)C2)CC1", "Percent Effect": -1.102}, {"compound": "CCCNC(=O)C(C)n1nc(-c2ccc(C)o2)cc(N)c1=O", "note": "(centres undefined)", "Percent Effect": 87.57}, {"compound": "Cc1nn(C)c(C)c1C1COCCN1C(=O)CCc1ccccc1", "note": "(centres undefined)", "Percent Effect": 95.59}, {"compound": "O=c1[nH]c(=O)n(CC(O)c2ccc(F)cc2F)cc1Cl", "note": "(centres undefined)", "Percent Effect": -0.7239}, {"compound": "COCCCn1ccc(NC2CCSCC2)n1", "Percent Effect": -2.987}, {"compound": "Cc1ccc(N2CCCC(N(C)Cc3nc(C)c(C)o3)C2)nn1", "note": "(centres undefined)", "Percent Effect": -10.05}, {"compound": "Cc1ccc(C(=O)N2CCC3(CCC(=O)N(CC(N)=O)C3)CC2)c(O)c1", "Percent Effect": -8.417}, {"compound": "COC(=O)NC1(C(=O)Nc2ccc(-c3cc[nH]n3)cc2)CCCC1", "Percent Effect": -10.93}, {"compound": "COCC1CN(Cc2cccnc2)Cc2nnn(CC3CC3)c21.O=C(O)C(F)(F)F.O=C(O)C(F)(F)F", "note": "(centres undefined)", "Percent Effect": -2.73}, {"compound": "CCS(=O)(=O)N1CCN(CC(F)(F)F)CC1", "Percent Effect": 6.417}, {"compound": "CCN1CCOC(CNCc2ccc(OC)c(F)c2)C1", "note": "(centres undefined)", "Percent Effect": -3.361}, {"compound": "COc1cc(C(=O)NCCc2cccc(C)c2)on1", "Percent Effect": -13.11}, {"compound": "CN1[C@H](CN2CCCC2)C[C@@H]2CN(C(=O)c3ccsc3)CC[C@@H]21", "Percent Effect": 81.43}, {"compound": "O=C(Nc1ccc(F)cc1)N1C[C@H]2C[C@H](C(=O)N3CCOCC3)[C@@H](C1)O2", "Percent Effect": 1.969}, {"compound": "NS(=O)(=O)c1ccc(F)c(C(=O)NCCSC2CCCCC2)c1", "Percent Effect": -0.4963}, {"compound": "CC(=O)N1CCN(Cc2coc(-c3cccc(F)c3)n2)CC1", "Percent Effect": 97.72}, {"compound": "Cc1cc2c(c(=O)n1CCC(=O)O)C=CC(C)(C)O2", "Percent Effect": 159.6}, {"compound": "O=C(NC1CCN(Cn2nc(-c3ccccc3)oc2=O)CC1)C1CC1", "Percent Effect": 15.64}, {"compound": "CCOC(=O)C1(Cc2ccccc2-c2ccccc2OC)CCNCC1.Cl", "Percent Effect": 172.1}, {"compound": "Cc1nc(C(C)NC(=O)NCc2nccn2CC(C)C)cs1", "note": "(centres undefined)", "Percent Effect": -2.713}, {"compound": "Cc1ccc(OCC(C)NS(=O)(=O)N(C)C)cc1", "note": "(centres undefined)", "Percent Effect": -6.618}]}]}
